Source: PubChem BioAssay (NCI)
Compounds without any hit were thinned out: in the full panel of roughly 83,000, 20% have a hit.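 Interpretation: 100, growth as untreated; towards 0, rising growth inhibition; 0, no net growth; 0 to -100, cell death. Compounds scoring below 10 were considered active.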 Unmarked numbers belong to inactive results. Activity calls are given as the source filed them.

The compounds below were run on MDA-MB-468 breast (assay: NCI-60 one-dose screen, 48 h (100 = growth as untreated, 0 = no growth, -100 = all killed)). Details: 10 µM unless noted.

Compound	growth
O=C(Nc1ccc(/C=C2\SC(=O)N(Cc3ccc(OC(F)(F)F)cc3)C2=O)cc1)c1ccc(Cl)c([N+](=O)[O-])c1	12.5%
CCOC(=O)c1cnc2ccc(Br)cc2c1Nc1cccc(S(N)(=O)=O)c1	106%
O=c1oc2ccccc2cc1-c1nn(-c2ccccc2)cc1-c1nn[nH]n1	104%
CNC(=S)NNC(=O)C1CC1	108%
COc1cccc(-c2cn3c(ccc4ccccc43)n2)c1	34.2%
COc1ccccc1N(C(C)=O)C1=C(Cl)C(=O)c2ccccc2C1=O	-92.8% (active)
CN1CCN(CC(=O)N(C)c2ccc(N=C(c3ccccc3)c3c(O)[nH]c4ccc(C#N)cc34)cc2)CC1	93.8%
CCn1c(Sc2nnc(NC(C)=O)s2)nc2c1c(=O)n(C)c(=O)n2C	87.5%
COc1ccc2c(c1)c(-c1nc(-c3c[nH]c4c(Cl)nccc34)cs1)cn2C	-23% (active)
C/C(=N\N1CC(=O)NC1=O)c1ccc([N+](=O)[O-])o1	95.7%
CCN(CC)CCCOCCCNc1cc(OC)cc2cccnc12	-6.79% (active)
Oc1ccc(CN(Cc2ccc(C(F)(F)F)cc2)Cc2ccc(O)c3ncccc23)c2cccnc12	4.04% (active)
O=C1c2cc(S(=O)(=O)O)ccc2C(=O)c2c1cccc2[N+](=O)[O-]	114%
Cc1cc(C(C)(C)CC(C)(C)C)ccc1OCCOCC[N+](C)(C)Cc1ccccc1	-82.5% (active)
Cc1nc2sc(C(=O)Nc3ccccc3)c(N)c2cc1C(=O)c1ccccc1	9.68% (active)
C=C1C(=O)O[C@H]2[C@H]1CC/C(Cn1cc(-c3ccccc3)nn1)=C\CC[C@@]1(C)O[C@@H]21	-38.5% (active)
COc1ccc(C2=NN(C(C)=O)C(c3cn(-c4ccccc4)nc3-c3ccc(Cl)cc3)C2)cc1 (stereo unspecified)	-1.41% (active)
Nc1nc(N)c2cc(CNc3ccc(C(=O)NC(CC(=O)O)C(=O)O)cc3)ccc2n1 (stereo unspecified)	61.4%

Compound	growth
COc1cccc(CCC(=O)c2cc3c(N)c(C(=O)Nc4cccc(Cl)c4C)sc3nc2C)c1	15.1%
O=C(O)c1ccc(-n2cc(/C=N/Nc3ccc(F)cc3)c(-c3cc4ccccc4oc3=O)n2)cc1	119%
c1ccc(-c2nc(N3CCNCC3)c3oc(-c4ccccc4)nc3n2)cc1	-74% (active)
NC1(C(=O)N[C@@H](CCO)c2ccc(Cl)cc2)CCN(c2ncnc3[nH]ccc23)CC1	4.8% (active)
CCCCc1nc(Cl)c(C2CC(c3ccc(S(N)(=O)=O)cc3)=NN2c2cc(Cl)cc(Cl)c2)[nH]1 (stereo unspecified)	22.1%
COc1ccc(-c2nnc(SCC(=O)Nc3ccc(C(=O)/C=C/c4cc(OC)c(OC)c(OC)c4)cc3)n2-c2ccccc2)cc1OC	-14.2% [100 µM] (active)
C[C@H]1[C@H](C)CC[C@]2(COC(=O)CCC(=O)O)CC[C@]3(C)C(=CC[C@@H]4[C@@]5(C)CCCNC(C)(C)[C@@H]5CC[C@]43C)[C@H]12	69% [100 µM]
C=C(C)[C@@H]1CC[C@]2(C(=O)N3CCOCC3)CC[C@]3(C)[C@H](CC[C@@H]4[C@@]5(C)C/C(=C/c6ccncc6)C(=O)C(C)(C)[C@@H]5CC[C@]43C)[C@@H]12	21.4%
NCC(=O)NC(CC(=O)O)C(=O)O (stereo unspecified)	102%
O=S(=O)(NCCCNc1cc(-c2cn(-c3ccccc3)nc2-c2cccc(O)c2)ccn1)c1ccc(F)cc1	-1.5% (active)
CC(C)Sc1nc(NN)c(C#N)c(-c2ccccc2)n1	113%
COc1cc(/C=C/c2cc(/C=C/c3ccc(O)c(OC)c3)n(C(=O)Nc3ccc(C)cc3)n2)ccc1O	-29.1% (active)
O=C(CCN1CCCC1)Nc1ccc2c(NCCCCc3ccccc3)c3ccccc3nc2c1	-74.7% (active)
CCn1c(=O)c2c(=O)c3c4c(oc3oc2c2ccccc21)C(=O)c1ccccc1C4=O	-29.6% (active)
O=c1c2ccccc2sc2c(NCCCNCCO)nc3ccccc3c12	-57.3% (active)
COc1ccc(C(=O)c2cc(C)c(OC)c(C)c2)cc1OC(=O)CCl	37.7%
Cc1nc2cc(Nc3nc(N4CCCCC4)nc(N4CCOCC4)n3)ccc2n1Cc1ccccc1	70.1%
COP(=O)(OC)c1nnn(-c2cccc([N+](=O)[O-])c2)c1C	120%
